In PubChem BioAssay (NCATS):
Several values for one entry are separate records, joined by “and”; a condition that tells them apart may be missing. Equal values may be shown once. Records with an inconclusive call do not appear. Where a call stands in place of a potency, no number is given. The source holds several records for some structures; these can differ, active in one and inactive in another. Activity calls are given as the source filed them. Unless noted, calls follow the shape of the dose curve; as a rule, active = well fitted curve in the direction sought with a large enough effect; inconclusive = small, poorly fitted or top-dose-only effect, or another doubt; inactive = no such curve, though single readings can be large; an effect the other way counts as inactive or inconclusive.

Key:
[1] = target: Cytochrome P450 1A2 (Homo sapiens) (UniProt P05177); assay: p450-cyp1a2 (AID 410; calls by dose curve; also: potency is read from the fitted curve at half-maximal effect)
Cytochrome P450 1A2 (Homo sapiens), sequence (P05177 whole entry, looked up): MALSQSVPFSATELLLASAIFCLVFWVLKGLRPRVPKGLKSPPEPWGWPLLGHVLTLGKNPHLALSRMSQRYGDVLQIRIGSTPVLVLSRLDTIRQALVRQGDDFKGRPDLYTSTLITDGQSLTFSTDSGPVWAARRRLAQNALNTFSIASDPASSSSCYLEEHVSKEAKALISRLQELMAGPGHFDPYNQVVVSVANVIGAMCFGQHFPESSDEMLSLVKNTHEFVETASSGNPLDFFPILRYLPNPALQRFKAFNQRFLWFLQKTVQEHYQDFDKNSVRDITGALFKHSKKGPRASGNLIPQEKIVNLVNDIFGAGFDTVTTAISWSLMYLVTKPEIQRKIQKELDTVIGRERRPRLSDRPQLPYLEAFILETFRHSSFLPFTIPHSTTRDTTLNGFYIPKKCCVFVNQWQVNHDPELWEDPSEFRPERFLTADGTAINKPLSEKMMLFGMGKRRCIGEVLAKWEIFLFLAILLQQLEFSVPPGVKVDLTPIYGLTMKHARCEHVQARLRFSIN
Outline: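 Inhibition was calculated relative to 57 uM furafylline (full inhibition). The reaction used human CYP1A2 at 20nM with Luciferin-ME at its Km, 100uM, driven by an NADPH-regenerating system for 60 min at room temperature.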

[2] = NFAT Signaling Pathway (AID 444; active = well fitted curve in either direction with a large enough effect, not every such curve was filed as active;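 also: carbachol stimulus at about its EC50 of 1 µM final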); conditions: Jurkat NFAT-bla M1, carbachol, beta-lactamase ratio, 5 h
Outline: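 Read-out: CCF4 FRET ratio (460 nm/530 nm) after 1 h RT dye loading, used for %activity and AC50 from titration series. Cells: Jurkat NFAT-β-lactamase/M1 line, treated with compound plus 1 uM carbachol for 5 h, 37 °C.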

[3] = Stat Signaling Pathway (AID 446; active = well fitted curve in either direction with a large enough effect, not every such curve was filed as active;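 also: ME-180 cervical cancer cells given 40 pM IL-6 alongside compound; SIE-controlled beta-lactamase reporter measured as 460/530 nm FRET emission ratio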); conditions: ME-180 SIE beta-lactamase reporter, IL-6 stimulated, 5 h
Outline: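 ME-180 cells carrying a SIE-driven beta-lactamase reporter are stimulated with 40 pM IL-6 for 5 h at 37C in the presence of compound. The 460/530 nm FRET substrate ratio is read after 2.5 h at RT. Data are normalised to 300 pM IL-6 and to 125 nM JAK inhibitor controls.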

[4] = target: Glucocorticoid receptor (Homo sapiens) (UniProt P04150); assay: GR-GFP Redistribution (AID 450;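 active = compounds whose dose series gives a full or clear partial fitted curve of increased nuclear translocation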; also: potency is read from the fitted curve at half-maximal effect); conditions: U2OS GR-GFP nuclear translocation, laser cytometry, 2 h
Glucocorticoid receptor (Homo sapiens), sequence (P04150 whole entry, looked up, the tested form may be a part): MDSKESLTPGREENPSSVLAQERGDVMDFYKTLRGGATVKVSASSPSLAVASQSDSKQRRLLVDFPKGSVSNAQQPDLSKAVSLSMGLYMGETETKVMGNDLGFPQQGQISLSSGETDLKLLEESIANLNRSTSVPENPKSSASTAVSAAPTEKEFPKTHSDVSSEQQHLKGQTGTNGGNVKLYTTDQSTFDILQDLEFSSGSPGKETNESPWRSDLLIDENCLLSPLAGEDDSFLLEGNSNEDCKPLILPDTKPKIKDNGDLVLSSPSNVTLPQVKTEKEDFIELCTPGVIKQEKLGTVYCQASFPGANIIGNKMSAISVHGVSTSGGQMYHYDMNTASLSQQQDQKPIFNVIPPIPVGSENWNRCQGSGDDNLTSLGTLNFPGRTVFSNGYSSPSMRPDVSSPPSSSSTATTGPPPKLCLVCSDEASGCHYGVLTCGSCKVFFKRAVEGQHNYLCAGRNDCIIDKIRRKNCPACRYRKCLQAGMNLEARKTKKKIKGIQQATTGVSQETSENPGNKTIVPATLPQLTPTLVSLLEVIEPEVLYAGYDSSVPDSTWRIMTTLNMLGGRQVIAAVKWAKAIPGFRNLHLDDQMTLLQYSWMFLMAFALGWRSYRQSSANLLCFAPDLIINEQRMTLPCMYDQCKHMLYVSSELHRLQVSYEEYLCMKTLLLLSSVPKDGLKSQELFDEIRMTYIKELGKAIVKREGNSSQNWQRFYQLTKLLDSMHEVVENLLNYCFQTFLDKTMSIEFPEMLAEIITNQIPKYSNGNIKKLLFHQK

[5] = target: Glucocorticoid receptor (Homo sapiens) (UniProt P04150); assay: GR-EFC Redistribution (AID 451; calls by dose curve; also: potency is read from the fitted curve at half-maximal effect); conditions: CHO-K1 GR-EFC translocation, beta-gal luminescence, 2 h
Outline: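 Translocation of GR-ED fusion to nuclear EA restores b-gal, read by luminescence after 1 h room-temperature detection. Engineered CHO-K1 biosensor cells, 1,000/well, exposed 2 h at 37 C to titrations up to 46 uM final.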

[6] = target: Mitogen-activated protein kinase 10 (Mus musculus) (UniProt Q61831); assay: JNK3 AlphaScreen Assay (AID 530; active = well fitted curve in either direction with a large enough effect, not every such curve was filed as active;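 also: kinase came from lysate of stimulated human HepG2 cells; signal reports phosphorylation of biotinylated GST-cJun 1-79 at Ser73 with 10 µM ATP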)
Outline: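 Room-temperature AlphaScreen kinase assay; pre-activated HepG2 lysate as JNK3 source, biotin-GST-cJun(1-79) substrate, 10 uM ATP, compound 15 min preincubation.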

[7] = target: 3',5'-cyclic-AMP phosphodiesterase 4B (Homo sapiens) (UniProt Q07343); assay: qHTS Assay for Inhibitors of PDE-IV (AID 607; active = well fitted activation curve with a large enough effect in the main read-out, with a control signal flat, not every such curve was filed as active)
3',5'-cyclic-AMP phosphodiesterase 4B (Homo sapiens), sequence (Q07343 whole entry, looked up): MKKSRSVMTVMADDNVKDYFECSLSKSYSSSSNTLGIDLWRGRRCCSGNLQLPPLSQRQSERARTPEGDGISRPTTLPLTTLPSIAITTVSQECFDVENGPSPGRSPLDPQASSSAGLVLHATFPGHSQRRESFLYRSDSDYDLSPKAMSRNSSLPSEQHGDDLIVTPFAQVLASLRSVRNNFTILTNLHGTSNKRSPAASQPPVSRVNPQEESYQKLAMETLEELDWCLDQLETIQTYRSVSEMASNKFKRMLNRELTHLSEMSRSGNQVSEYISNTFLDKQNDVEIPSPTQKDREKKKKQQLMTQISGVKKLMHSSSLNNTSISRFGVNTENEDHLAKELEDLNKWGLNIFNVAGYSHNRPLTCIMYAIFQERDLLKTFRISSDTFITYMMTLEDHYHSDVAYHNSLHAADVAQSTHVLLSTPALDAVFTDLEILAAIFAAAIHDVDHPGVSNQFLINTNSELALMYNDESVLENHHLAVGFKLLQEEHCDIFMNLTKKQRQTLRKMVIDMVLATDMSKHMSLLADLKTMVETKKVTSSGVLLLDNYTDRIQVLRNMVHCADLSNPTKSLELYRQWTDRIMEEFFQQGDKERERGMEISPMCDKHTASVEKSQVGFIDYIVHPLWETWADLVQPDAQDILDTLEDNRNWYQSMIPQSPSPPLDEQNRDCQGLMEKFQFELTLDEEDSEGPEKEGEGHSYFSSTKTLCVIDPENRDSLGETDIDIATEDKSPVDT
Outline: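 HEK293 ACTOne cells with CNG channel (1000/well), endogenous PDE4; membrane potential dye, compounds up to 22.9 uM final. Fluorescence Ex 535/Em 590; RO 20-1724 (100 uM final) as reference.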

[8] = target: Guanine nucleotide-binding protein G(i) subunit alpha-1 (Homo sapiens) (UniProt P63096); assay: qHTS Assay for Inhibitors of RGS12 GoLoco Motif Activity (Green Fluorophore) (AID 879);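 also: negative values mean loss of peptide binding seen as reduced polarization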
Guanine nucleotide-binding protein G(i) subunit alpha-1 (Homo sapiens), sequence (P63096 whole entry, looked up): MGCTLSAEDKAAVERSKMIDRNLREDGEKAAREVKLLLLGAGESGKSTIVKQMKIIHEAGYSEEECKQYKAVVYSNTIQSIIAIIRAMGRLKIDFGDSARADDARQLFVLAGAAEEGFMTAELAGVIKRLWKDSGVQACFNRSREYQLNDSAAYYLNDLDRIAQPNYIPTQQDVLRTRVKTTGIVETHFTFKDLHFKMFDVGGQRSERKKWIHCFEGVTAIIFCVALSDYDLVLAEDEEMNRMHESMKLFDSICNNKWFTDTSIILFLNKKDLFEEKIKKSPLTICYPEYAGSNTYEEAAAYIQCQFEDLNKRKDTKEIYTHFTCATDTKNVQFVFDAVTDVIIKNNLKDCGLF
Outline: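 Fluorescence polarization assay: 50 nM Gαi1 with 10 nM FITC-labeled RGS12 GoLoco peptide in 10 mM Tris pH 7.5, 150 mM NaCl, 0.1 mM GDP, 0.05% NP40, 10 min at room temperature with compound.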

[9] = target: Pyruvate kinase (Leishmania mexicana) (UniProt Q27686); assay: qHTS Validation Assay for Inhibitors of Leishmania Mexicana Pyruvate Kinase (AID 945)
Outline: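 Mutant LmPYK (E451W), 0.2 nM, plus 0.5 mM PEP and 0.1 mM ADP in 50 mM imidazole pH 7.2 containing 0.01% Tween 20 and 0.05% BSA. Incubated 1 h at room temperature; luminescence via PKLight, normalized to DMSO.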

[10] = target: Pyruvate kinase PKM (Homo sapiens) (UniProt P14618); assay: qHTS Assay for Activators of Human Muscle Pyruvate Kinase (AID 954; active = well fitted curve in the direction sought with a large enough effect, not every such curve was filed as active)
Pyruvate kinase PKM (Homo sapiens), sequence (P14618 whole entry, looked up): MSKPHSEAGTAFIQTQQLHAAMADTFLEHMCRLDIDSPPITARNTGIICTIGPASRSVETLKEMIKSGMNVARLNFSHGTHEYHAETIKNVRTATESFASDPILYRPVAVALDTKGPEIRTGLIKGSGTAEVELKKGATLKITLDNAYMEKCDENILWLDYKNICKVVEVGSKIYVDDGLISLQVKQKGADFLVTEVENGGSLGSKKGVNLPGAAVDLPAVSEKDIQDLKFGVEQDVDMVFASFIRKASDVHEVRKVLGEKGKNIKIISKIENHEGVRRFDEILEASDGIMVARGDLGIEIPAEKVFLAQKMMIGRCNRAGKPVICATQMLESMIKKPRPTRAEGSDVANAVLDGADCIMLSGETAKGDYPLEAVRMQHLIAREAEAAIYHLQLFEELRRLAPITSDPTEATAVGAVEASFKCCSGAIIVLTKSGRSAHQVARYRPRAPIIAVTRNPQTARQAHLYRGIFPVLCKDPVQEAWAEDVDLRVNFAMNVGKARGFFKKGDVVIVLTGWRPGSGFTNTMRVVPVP
Outline: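 Purified human PKM2 (0.1 nM) with 0.5 mM PEP (Km) and 0.1 mM ADP in 50 mM imidazole pH 7.2, KCl, MgCl2, 1 h at room temperature; ATP formed read by coupled luciferase luminescence. Normalized to no-enzyme/110 uM thiadiazolimine inhibition; 0.3 nM enzyme column for activation.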

[11] = target: Alpha-galactosidase A (Homo sapiens) (UniProt P06280); assay: Counterscreen for Glucocerebrosidase Inhibitors: qHTS Assay for Human alpha-Galactosidase at pH 4.5 (AID 992)
Alpha-galactosidase A (Homo sapiens), sequence (P06280 whole entry, looked up): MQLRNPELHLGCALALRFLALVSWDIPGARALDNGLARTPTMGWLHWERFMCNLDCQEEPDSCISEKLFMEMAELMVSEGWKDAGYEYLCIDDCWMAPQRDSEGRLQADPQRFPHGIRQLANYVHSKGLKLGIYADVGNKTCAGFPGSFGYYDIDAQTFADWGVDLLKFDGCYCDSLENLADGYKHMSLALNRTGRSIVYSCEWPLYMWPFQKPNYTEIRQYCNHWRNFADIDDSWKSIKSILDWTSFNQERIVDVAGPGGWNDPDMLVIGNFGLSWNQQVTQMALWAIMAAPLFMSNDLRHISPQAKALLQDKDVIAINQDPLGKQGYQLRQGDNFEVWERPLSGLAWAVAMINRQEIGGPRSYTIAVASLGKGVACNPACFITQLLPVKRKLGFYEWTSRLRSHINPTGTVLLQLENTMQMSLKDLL
Outline: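 Human enzyme (2 nM) with 80 uM 4-methylumbelliferyl alpha-D-galactopyranoside in 50 mM citric acid, 0.005% Tween-20, pH 4.5, 20 min at room temperature. Compounds 0.7 nM–77 uM; fluorescence Ex 365/Em 440 after pH 10 stop; AC50 from Hill fits.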

[12] = target: alpha-glucosidase (Oryza sativa, rice) (UniProt Q653V4); assay: Counterscreen for Glucocerebrosidase Inhibitors: qHTS Assay for Rice alpha-Glucosidase at pH 5.0 (AID 997)
Outline: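 Rice alpha-glucosidase (4 nM final) with 400 uM 4-methylumbelliferyl-alpha-D-glucopyranoside in citrate buffer pH 5.0, 20 min at room temperature, stopped at pH 10; fluorescence 365/440 nm, compounds 0.7 nM–77 uM, AC50 from Hill fits.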

[13] = qHTS Assay for Lipid Storage Modulators (AID 1519; calls by dose curve); conditions: Drosophila S3 cells, BODIPY lipid droplet/cell ratio, laser cytometry, cells loaded with oleic acid
Outline: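 Cells seeded at 5,000 per well were treated with compounds over a concentration series and loaded with oleic acid (400 uM, as added). Lipid droplet fluorescence (488 nm excitation, 500-530 nm channel) was read by laser-scanning cytometry and normalized to 20 uM Triacsin C.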

[14] = target: DNA dC->dU-editing enzyme APOBEC-3G (Homo sapiens) (UniProt Q9HC16); assay: qHTS for inhibitors of Vif-A3G interactions: Validation (AID 588379)
DNA dC->dU-editing enzyme APOBEC-3G (Homo sapiens), sequence (Q9HC16 whole entry, looked up): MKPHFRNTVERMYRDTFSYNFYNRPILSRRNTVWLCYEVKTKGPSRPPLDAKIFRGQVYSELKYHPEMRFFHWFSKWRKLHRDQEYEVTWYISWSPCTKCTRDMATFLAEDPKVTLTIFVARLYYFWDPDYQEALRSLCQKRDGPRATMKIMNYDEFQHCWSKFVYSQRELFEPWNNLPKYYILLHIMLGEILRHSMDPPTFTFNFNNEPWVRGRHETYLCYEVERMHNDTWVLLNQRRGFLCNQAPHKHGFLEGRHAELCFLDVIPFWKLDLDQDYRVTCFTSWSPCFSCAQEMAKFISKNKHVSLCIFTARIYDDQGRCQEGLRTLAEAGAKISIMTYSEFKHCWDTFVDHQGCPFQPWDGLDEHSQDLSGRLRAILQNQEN
Outline: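 HeLa cells stably expressing Vif and A3G-eYFP, 700 cells/well, incubated overnight at 37 deg C, then exposed to compound overnight at 37 deg C. Inhibition of Vif-mediated degradation read as increased yellow fluorescence (Ex 488/Em 500-530) by laser-scanning cytometry.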

[15] = test system: Zika virus NS2B-NS3 protease; assay: Primary screen GU AMC qHTS for Zika virus inhibitors (AID 1347154); also: nearly all actives have a fitted effect of over 70% in size
Outline: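 Fluorogenic AMC-substrate cleavage by noncovalent NS2B-NS3 protease complex (25 nM, pH 8.0 Tris buffer with Tween 20) followed for 15 minutes at room temperature (~20% conversion). Percent inhibition from ex340/em450 signal change, fitted by 4-parameter Hill equation.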

[16] = Primary qHTS for small molecule stabilizers of the endoplasmic reticulum resident proteome: Secreted ER Calcium Modulated Protein (SERCaMP) assay (AID 1508630)
Outline: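 GLuc-SERCaMP-expressing SH-SY5Y cells, pretreated 16 h with compound, are challenged with thapsigargin to empty ER calcium stores; after 4 h, coelenterazine is added directly to the medium and luminescence is imaged.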

[17] = AP1 Signaling Pathway (AID 357; active = well fitted curve in either direction with a large enough effect, not every such curve was filed as active;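 also: ME-180 reporter cells stimulated with EGF at its EC50 level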); conditions: ME-180 (cervical carcinoma) AP-1-bla reporter, EGF-induced, beta-lactamase ratio, 5 h
Outline: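 In this screen, ME-180 cells in Opti-MEM with 0.5% dialyzed FBS received EC50 EGF and compound titrations for 5 h. AP-1 reporter beta-lactamase was detected via CCF4 ratio, giving AC50 for positive and negative modulators.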

[18] = target: Ubiquitin carboxyl-terminal hydrolase 1 (Homo sapiens) (UniProt O94782); assay: Inhibitors of USP1/UAF1: Pilot qHTS (AID 504865);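 also: rhodamine fluorescence freed from ubiquitin-rhodamine substrate followed over time; top concentration of the series differs between compounds; nearly all actives have a fitted effect of over 35% in size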
Ubiquitin carboxyl-terminal hydrolase 1 (Homo sapiens), sequence (O94782 whole entry, looked up): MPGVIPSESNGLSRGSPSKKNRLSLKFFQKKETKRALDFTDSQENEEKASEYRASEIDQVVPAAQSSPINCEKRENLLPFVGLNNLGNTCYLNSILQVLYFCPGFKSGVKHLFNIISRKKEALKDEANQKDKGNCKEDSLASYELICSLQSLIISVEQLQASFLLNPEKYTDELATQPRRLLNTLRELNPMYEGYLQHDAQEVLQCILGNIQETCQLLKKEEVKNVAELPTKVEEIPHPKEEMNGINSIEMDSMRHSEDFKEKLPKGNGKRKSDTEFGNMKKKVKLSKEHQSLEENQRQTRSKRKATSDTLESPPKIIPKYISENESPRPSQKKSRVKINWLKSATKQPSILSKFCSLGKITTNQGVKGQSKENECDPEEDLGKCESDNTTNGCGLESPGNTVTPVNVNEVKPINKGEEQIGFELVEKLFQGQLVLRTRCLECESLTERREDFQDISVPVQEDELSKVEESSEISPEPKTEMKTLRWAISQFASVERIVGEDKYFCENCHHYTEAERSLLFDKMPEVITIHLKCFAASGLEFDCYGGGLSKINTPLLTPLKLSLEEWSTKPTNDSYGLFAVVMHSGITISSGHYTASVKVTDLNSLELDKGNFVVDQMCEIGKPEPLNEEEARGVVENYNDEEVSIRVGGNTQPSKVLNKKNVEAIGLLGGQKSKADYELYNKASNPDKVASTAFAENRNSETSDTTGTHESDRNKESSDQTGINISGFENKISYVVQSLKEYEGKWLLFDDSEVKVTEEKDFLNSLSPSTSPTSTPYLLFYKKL
Outline: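 1nM USP1/UAF1 + cpd, 15 min RT; start w/ Ub-Rho 150nM final; kinetic FL 480/540 nm, 6 reads q60 s. Buffer 50mM HEPES pH 7.8, 0.5mM EDTA, 1mM TCEP, 0.01% Tween-20, 0.1 mg/ml BSA.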

[19] = target: Cytochrome P450 3A4 (Homo sapiens) (UniProt P08684); assay: qHTS Assay for Activators of Cytochrome P450 3A4 (AID 885); also: nearly all actives have a fitted effect of over 65% in size
Cytochrome P450 3A4 (Homo sapiens), sequence (P08684 whole entry, looked up): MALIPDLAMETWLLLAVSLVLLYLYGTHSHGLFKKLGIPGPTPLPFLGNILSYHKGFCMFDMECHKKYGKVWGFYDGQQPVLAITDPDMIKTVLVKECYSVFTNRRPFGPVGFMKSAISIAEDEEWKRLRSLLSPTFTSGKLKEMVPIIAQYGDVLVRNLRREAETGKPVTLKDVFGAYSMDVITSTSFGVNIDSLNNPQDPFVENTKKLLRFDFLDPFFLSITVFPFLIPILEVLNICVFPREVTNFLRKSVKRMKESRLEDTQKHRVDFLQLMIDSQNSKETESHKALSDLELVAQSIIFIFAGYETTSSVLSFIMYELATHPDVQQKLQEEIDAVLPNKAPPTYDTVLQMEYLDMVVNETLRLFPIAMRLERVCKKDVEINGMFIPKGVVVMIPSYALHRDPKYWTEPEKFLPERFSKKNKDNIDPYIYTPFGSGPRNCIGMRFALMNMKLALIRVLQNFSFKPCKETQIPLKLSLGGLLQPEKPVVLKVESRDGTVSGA
Outline: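 Human CYP3A4 (20 nM) with Luciferin-PPXE at 25 uM (its KM) in 200 mM KPO4; 10 min compound preincubation, then NADPH regeneration and 60 min reaction at RT. Luciferin read by luminescence; normalized to 57 uM ketoconazole full inhibition.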

[20] = qHTS Assay for Identification of Small Molecule Agonists for Thrombopoietin (TPO) Signaling Pathway (AID 917)
Outline: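 Activators of TPO signaling were sought in murine Ba/F3 cells transfected with the human receptor, using a luciferase gene driven by the Glycoprotein IIb promoter; 24-hr compound exposure at 37 C alongside 26 pM TPO, in IL-3-free medium.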

[21] = measured here: cell count channel max response
[22] = measured here: lipid channel max response

N[C@H](CCC(=O)N[C@H](CSN=O)C(=O)NCC(=O)O)C(=O)O
Potency [1]: inactive
activity change, negative = inhibition ([2]; at 38 µM (top of the series)): 0.964% (inactive)
activity, negative = inhibition ([3]; at 38 µM (top of the series)): 14.7% (inactive)
Potency [4]: > 46 µM (inactive)
Potency [5]: > 46 µM (inactive)
Potency [6]: inactive
Potency [7]: inactive
outcome [8]: inactive
Potency [9]: inactive
outcome [10]: inactive
outcome [11]: inactive
outcome [12]: inactive
activity change, negative = inhibition ([13]; at 57.5 µM (top of the series)): 1.5% (inactive)
max response [13, 21]: 13.2%
max response [13, 22]: 16.6%
Potency [14]: inactive
Potency [15]: inactive
Potency [16]: inactive

COC(=O)[C@@H]1[C@@H]2C[C@H]3c4[nH]c5ccccc5c4CCN3C[C@@H]2CC[C@@H]1O
activity change, negative = inhibition ([17]; at 7.69 µM (top of the series)): -0.0828% (inactive)
activity change, negative = inhibition ([17]; at 17.2 µM (top of the series)): 0.544% (inactive) and 5.73% (inactive) and 0.793% (inactive)
activity change, negative = inhibition ([2]; at 7.69 µM (top of the series)): -0.996% (inactive)
activity change, negative = inhibition ([2]; at 17.2 µM (top of the series)): -15% (inactive) and 0.703% (inactive) and 5.17% (inactive)
activity, negative = inhibition ([3]; at 7.69 µM (top of the series)): 0.353% (inactive)
activity, negative = inhibition ([3]; at 17.2 µM (top of the series)): 5.5% (inactive) and -1.53% (inactive) and 0.108% (inactive)
Potency [6]: inactive
activity change, negative = inhibition ([13]; at 25.7 µM (top of the series)): 1.23% (inactive) and -2.04% (inactive) and -1.29% (inactive)
max response [13, 21]: -5.31% and -9.47% and 16%
max response [13, 22]: -5.26% and -13% and 13.4%
Potency [18]: inactive
Potency [14]: inactive
Potency [15]: inactive
Potency [16]: inactive

C[C@@](N)(C(=O)O)c1ccc(S(=O)(=O)O)cc1
Potency [1]: inactive
Potency [4]: > 46 µM (inactive)
Potency [5]: > 46 µM (inactive)
Potency [6]: inactive
Potency [7]: inactive
activity change, negative = inhibition ([13]; at 57.5 µM (top of the series)): -0.133% (inactive)
max response [13, 21]: 9.59%
max response [13, 22]: 13.8%
Potency [18]: inactive
Potency [14]: inactive
Potency [15]: inactive
Potency [16]: inactive

C[C@H](N=C(NC#N)Nc1ccncc1)C(C)(C)C
Potency [1]: 15.8 µM (active) and inactive
activity change, negative = inhibition ([2]; at 17.2 µM (top of the series)): 5.32% (inactive)
activity change, negative = inhibition ([2]; at 38 µM (top of the series)): 6.54% (inactive)
activity, negative = inhibition ([3]; at 17.2 µM (top of the series)): -8.19% (inactive)
activity, negative = inhibition ([3]; at 38 µM (top of the series)): -12.4% (inactive)
Potency [4]: > 46 µM (inactive) and > 20.6 µM (inactive)
Potency [5]: > 46 µM (inactive) and > 20.6 µM (inactive)
Potency [6]: inactive
Potency [7]: inactive
outcome [8]: inactive
Potency [19]: inactive
Potency [20]: inactive
outcome [10]: inactive
outcome [11]: inactive
outcome [12]: inactive
activity change, negative = inhibition ([13]; at 25.7 µM (top of the series)): -0.699% (inactive)
max response [13, 21]: 1.19%
max response [13, 22]: -1.85%
Potency [18]: inactive
Potency [14]: inactive
Potency [15]: inactive
Potency [16]: inactive
